Compounds with a hit are over-represented: about 3.9% of the library has one in this group of screens.
BoNT-A LC inh2: BoNT/A light chain protease inhibitors, primary screen, biochemical, flow cytometry, MLPCN library. multiplex microsphere protease substrate cleavage. inhibition, % at 10 µM. 360,000 tested, 0.17% active. AID 588499, 2011; further: plate controls were buffer without enzyme for full effect and enzyme alone for no effect
3CLpro inhibitor: SARS-CoV 3CLpro protease inhibitors, primary screen, biochemical, quenched FRET | 290,000 tested, 0.14% active | AID 1706, 2009 | recombinant SARS-CoV 3CLpro, quenched FRET peptide cleavage | Replicase polyprotein 1ab (Severe acute respiratory syndrome coronavirus), P0C6X7 | inhibition, % at 6 µM; in the data active means inhibition above about 12%
Bead autofluor: compound fluorescence in toxin protease inhibitor counterscreen; compound autofluorescence counterscreen, microsphere flow cytometry; hits give high values; fluorescence intensity (test concentration not listed); 360,000 tested, 3.1% active; AID 624483; in the data active means fluorescence intensity above about 16000; inconclusive means no clear call, values can overlap the other calls
BoNT F protease: BoNT/F light chain protease inhibitors, primary screen, biochemical, flow cytometry, MLPCN library | Botulinum neurotoxin type F light chain protease (Clostridium botulinum) | Multiplex microsphere protease cleavage assay | inhibition, % at 10 µM | 360,000 tested, 0.22% active; in the data active means inhibition above about 35%, passing the limit was not always enough; inconclusive means no clear call, values can overlap the other calls; further: plate controls were buffer without enzyme for full effect and enzyme alone for no effect
Anthrax LF prot: Bacillus anthracis LF protease inhibitors, primary screen, biochemical, multiplex microsphere, MLPCN library; inhibition, % at 10 µM; multiplex microsphere protease cleavage assay; 360,000 tested, 0.12% active; Lethal factor (Bacillus anthracis), P15917; further: plate controls were buffer without enzyme for full effect and enzyme alone for no effect
Target sequence (P15917 whole entry, looked up): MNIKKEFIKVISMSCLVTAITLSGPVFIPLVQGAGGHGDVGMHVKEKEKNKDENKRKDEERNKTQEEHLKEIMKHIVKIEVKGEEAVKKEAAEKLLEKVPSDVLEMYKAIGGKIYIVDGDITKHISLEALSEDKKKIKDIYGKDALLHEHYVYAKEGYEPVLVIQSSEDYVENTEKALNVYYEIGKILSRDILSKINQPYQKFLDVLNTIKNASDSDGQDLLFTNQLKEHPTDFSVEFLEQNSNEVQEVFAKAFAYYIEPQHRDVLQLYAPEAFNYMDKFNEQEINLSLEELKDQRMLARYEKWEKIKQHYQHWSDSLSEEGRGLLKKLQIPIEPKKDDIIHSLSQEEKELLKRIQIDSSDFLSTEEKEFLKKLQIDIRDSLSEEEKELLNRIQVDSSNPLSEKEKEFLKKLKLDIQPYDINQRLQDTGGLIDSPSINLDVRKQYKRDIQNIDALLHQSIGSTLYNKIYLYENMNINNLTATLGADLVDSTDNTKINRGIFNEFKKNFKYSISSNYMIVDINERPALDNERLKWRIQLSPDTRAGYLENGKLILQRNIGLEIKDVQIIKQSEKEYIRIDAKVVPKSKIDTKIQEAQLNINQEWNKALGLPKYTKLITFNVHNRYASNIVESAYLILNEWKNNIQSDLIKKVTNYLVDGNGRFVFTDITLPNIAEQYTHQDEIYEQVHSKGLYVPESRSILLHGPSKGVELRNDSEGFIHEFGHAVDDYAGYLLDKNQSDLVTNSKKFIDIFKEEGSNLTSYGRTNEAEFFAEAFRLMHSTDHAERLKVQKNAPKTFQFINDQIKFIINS
CCHF vOTU inh: CCHFV vOTU protease inhibitors, primary screen, biochemical, Pep-AMC substrate, fluorescence; Crimean-Congo hemorrhagic fever virus L polyprotein viral ovarian tumor (vOTU) protease …; 370,000 tested, 0.55% active; inhibition, % at 11.5 µM; in the data active means inhibition above about 30%; further: 0% = vehicle wells with enzyme and 100% = no enzyme wells
An asterisk follows results filed as active; u = inconclusive; x = no result given; ! = not active in a repeat. Unless noted, no stated cut-off is given here; in the data, active means inhibition above about 30%; inconclusive means no clear call, values can overlap the other calls; inactive means below that.

SMILES | BoNT-A LC inh2 | 3CLpro inhibitor | Bead autofluor | BoNT F protease | Anthrax LF prot | CCHF vOTU inh
COc1ccc(C2=NOC(C(=O)NC(C)(C)C)C2)cc1 (centres undefined) | 1 | 3 | 22564* | 1 | -2 | -5
CSCCC(N=Cc1c(O)n(-c2ccc(Br)cc2)c(=O)[nH]c1=O)C(=O)OC(C)(C)C (centres undefined) | u | 3 | 21352* | 4 | 1 | 7
CC1CN(c2nc3c(c(=O)n(C)c(=O)n3C)n2Cc2c(F)cccc2Cl)CC(C)O1 (centres undefined) | 4 | -1 | 18917* | 6 | -2 | 2
Cc1ccc(NC(=O)CNc2cccc(C)c2C)c(C)c1 | 1 | 0 | 4019 | -19 | 1 | 18
O=C1c2cccc3c([N+](=O)[O-])ccc(c23)C(=O)N1c1nccs1 | 0 | 6 | 23502* | -1 | -2 | -1
O=C(Cc1ccccc1)Nc1c2c(nn1-c1cccc(Cl)c1)CS(=O)(=O)C2 | 8 | -3 | 20201* | 9 | 1 | -5
COc1ccc(NC(=O)C2CCN(S(=O)(=O)c3ccc(C)cc3)CC2)cc1OC | -4 | -1 | 25551* | -7 | 0 | -1
O=C1c2ccccc2C(=O)N1CC#CCN1CCN(C2CCCCC2)CC1 | 3 | -4 | 3806 | 10 | -1 | 4
c1ccc(OCc2nnc3sc(-c4cccs4)nn23)cc1 | 1 | -7 | 3558 | 5 | -1 | 10
Cc1nc(SCC(=O)Nc2cccc(C(=O)O)c2)n[nH]1 | 0 | -1 | 4971 | 2 | -2 | -9
CCOc1ccc(CCNC(=O)c2cc(-c3ccccc3)c(N3CCOCC3)s2)cc1OC | x | x | x | x | x | 6
COc1ccc(-c2nnc3n2N=C(C)CS3)cc1 | u | -2 | 23552* | -1 | -1 | -2
Cc1cc(C)n(-c2nc3ccccc3c(=O)n2OCC(N)=O)n1 | 0 | -7 | 21858* | -1 | -1 | 0
CCn1c(SCC(=O)c2ccc(-c3ccccc3)cc2)nnc1-c1ccc(C(C)(C)C)cc1 | x | x | x | x | x | 13
CCC(=O)N/N=C/c1ccc(-c2ccc([N+](=O)[O-])cc2)o1 | 2 | 5 | 3492 | -12 | 2 | 8
CC(=O)Nc1cccc(NC(=O)CSc2nnc(Cc3cccn3C)n2-c2ccc(F)cc2)c1 | 2 | -3 | 21922* | 2 | -8 | 7
Cc1nc2nc3c(cn2n1)C(=O)CCC3 | -2 | 4 | 21199* | -3 | -2 | 8
CC(=O)N1CCN(C2=NC(=O)N(c3ccc(Br)cc3)C(=O)C2)CC1 | x | x | x | x | x | -2
CCc1ccc(C(=O)COC(=O)CNC(=O)c2ccco2)cc1 | 0 | 1 | 2987 | -1 | 3 | -4
CCOC(=O)c1ccc(NC(=O)CCn2nnc3ccccc32)cc1 | 1 | -6 | 3894 | -1 | 3 | 1
CN(C)C=Nc1c(Br)cc(Br)c2nonc12 | 71* | -5 | 10842 | u | 6 | 8
COc1ccc(CCn2c(O)c(/C=N/N3CCOCC3)c(=O)[nH]c2=O)cc1OC | x | -1 | x | x | x | -14
N#CC1=C(N)Oc2n[nH]c(-c3ccccc3)c2C1c1ccsc1 (centres undefined) | x | -1 | x | x | x | 8
Nc1cc2nsnc2cc1Br | 2 | 0 | 3234 | -4 | 5 | 97*
COc1cc(/C=C2\SC(=S)N(Nc3ccccc3)C2=O)ccc1O | 22 | 6 | 2831 | 1 | 15 | 5
SMILES | BoNT-A LC inh2 | 3CLpro inhibitor | Bead autofluor | BoNT F protease | Anthrax LF prot | CCHF vOTU inh
COc1ccc(CN2C[C@]3(C=C(C)Cn4c(=O)n(-c5ccccc5)c(=O)n43)N=C2NC(=O)c2ccccc2)c(OC)c1 | x | x | x | x | x | 7
CN1CCCCC(NC(=O)CCl)C1=O (centres undefined) | x | x | x | x | x | -10
CCCc1cc(=O)n2[nH]c(-c3ccco3)nc2n1 | -1 | 2 | 23273* | 0 | -2 | 9
CC(C)(C)C(=O)O[C@@H]1CCC[C@@]2(C(=O)N(Cc3ccccc3)c3ccccc32)[C@H]1NC(=O)CCc1ccccc1 | x | x | x | x | x | 6
O=C(/C=C/c1ccco1)NC(=S)Nc1ccccc1N1CCCC1 | 0 | 1 | 1990 | -5 | -2 | 22
O=C(CSc1nnc(-c2cccnc2)n1C1CCCCC1)N1CCCC1 | x | x | x | x | x | -4
CCOc1ccc(N2C(=O)c3cccnc3C2=O)cc1 | 3 | -2 | 19193* | 3 | -3 | 0
CO/N=C/c1cc([N+](=O)[O-])ccc1Sc1ccc(C)cc1 | u | -2 | 21195* | 2 | -1 | 13
Cc1ccc(C)c(-c2cc(C(=O)Nc3nccs3)c3ccccc3n2)c1 | -1 | -1 | 24181* | -5 | 2 | -11
COc1ccc(NS(=O)(=O)Cc2ccccc2Cl)cn1 | u | -1 | 23973* | -8 | 0 | 8
c1ccc(Cc2nn3c(Cn4nnc5ccccc54)nnc3s2)cc1 | u | 6 | 22542* | -1 | -1 | -3
COC(=O)[C@]12C[C@H](CC(=O)N3CCCCC3)C(=O)N(Cc3cccc4ccccc34)C1=C[C@H](C(C)C)O[C@@H]2C1CC1 | x | x | x | x | x | 11
O=C(Nc1ccc(Cl)c(Cl)c1)c1cccc2c1-c1ccccc1C2=O | x | x | x | x | x | 0
CCCCNC(=O)C[C@H]1C[C@@]2(C(=O)OC)C(=C[C@H](C(C)C)O[C@@H]2C2CC2)N(CCc2ccc(OC)c(OC)c2)C1=O | x | x | x | x | x | 2
COc1ccc(CNCCSc2nnnn2C)c(OC)c1OC | -1 | 0 | 4273 | -2 | -2 | -9
COC(=O)[C@@]12CCCCC=C1N(CCc1ccc(Cl)cc1)C(=O)[C@H]2CC(=O)NCc1cccc(C(F)(F)F)c1 | x | x | x | x | x | 12
COc1ccc(N2C(=O)c3n[nH]c(C(C)C)c3C2c2ccc(F)cc2)cc1 (centres undefined) | x | x | x | x | x | 12
CCOC(=O)N1CCN(C(=O)CN(c2ccc(OCC)cc2)S(C)(=O)=O)CC1 | 1 | 5 | 22023* | 2 | -1 | -9
CCOC(=O)CNC(=O)CSc1nc2ccccc2c(=O)n1-c1ccc(Cl)cc1 | x | x | x | x | x | -8
N#Cc1ccc(CSc2nc3sc4c(c3c(=O)n2-c2ccc(Br)cc2)CCCC4)cc1 | x | x | x | x | x | 3
Cc1ccc(NC(=O)CSc2nnc(NC(=O)CN3CCOCC3)s2)cc1 | 0 | -5 | 16377* | 5 | -2 | 3
C=Cc1c(C)c2cc3[nH]c(cc4nc(cc5nc(cc1[nH]2)C(C)=C5CCC(=O)O)C(CCC(=O)O)=C4C)c(C)c3C=C | 43*! | x | 6983 | -9 | 8 | 19
Cc1ccc(NC(=O)CSc2nc(=O)cc(N)n2-c2ccccc2)cc1 | 0 | 3 | 4224 | -2 | 1 | 5
CCCCCn1c(CN2CCN(Cc3ccccc3)CC2)nc2c1c(=O)n(C)c(=O)n2C | 5 | -3 | 20660* | 7 | -8 | 3

Source: PubChem BioAssay (several laboratories)
